From PubChem BioAssay (EPA / NIEHS)
Active and inactive are the calls of the source. Rule for the calls: active = hit-call score of the fitted dose curve at least 0.9, where 1 is the maximum; inactive = score below 0.9.

Legend:
Conditions in all cases: mRNA level, 48 h; actives raise or lower the signal
[1] = read-out: Potassium channel subfamily K member 1 (KCNK1), KCNK1 (gene 3775); experiment: LTEA_HepaRG_KCNK1: Life Technologies and Expression Analysis (LTEA) Assay for Potassium channel subfamily K member 1 (KCNK1) using HepaRG (AID 2283511)
In short: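 Differentiated human HepaRG cells in serum-free induction medium were exposed in duplicate for 48 h to 8 half-log concentrations up to 100 uM in 0.5% DMSO. KCNK1 mRNA was measured by TaqMan qRT-PCR, normalized to ACTB, GAPDH and POLR2A, and fitted bidirectionally versus DMSO.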

[2] = read-out: Keratin 19 (KRT19), KRT19 (gene 3880); experiment: LTEA_HepaRG_KRT19: Life Technologies and Expression Analysis (LTEA) Assay for Keratin 19 (KRT19) using HepaRG (AID 2283512)
In short: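 Gene-expression endpoint in the human liver line HepaRG after 48 h exposure to up to 100 uM test chemical with 0.5% DMSO vehicle; KRT19 mRNA by qRT-PCR, analyzed bidirectionally versus DMSO.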

[3] = read-out: JUN Transcription Factor, JUN (gene 3725); experiment: LTEA_HepaRG_JUN: Life Technologies and Expression Analysis (LTEA) Assay for JUN Transcription Factor using HepaRG (AID 2283513)
In short: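 Human HepaRG liver cells receive test chemicals in 0.5% DMSO for 48 h across an eight-point range topping at 100 uM. Expression changes in JUN are scored in both directions against the DMSO vehicle.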

[4] = read-out: Lipase C (LIPC), LIPC (gene 3990); experiment: LTEA_HepaRG_LIPC: Life Technologies and Expression Analysis (LTEA) Assay for Lipase C (LIPC) using HepaRG (AID 2283514)
In short: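 Differentiated human HepaRG cells in serum-free induction medium were exposed in duplicate for 48 h to eight concentrations (top 100 uM, half-log steps, 0.5% DMSO). LIPC mRNA was quantified by TaqMan qRT-PCR, normalized to ACTB, GAPDH and POLR2A, with bidirectional fitting versus DMSO.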

[5] = read-out: Lipoprotein lipase (LPL), LPL (gene 4023); experiment: LTEA_HepaRG_LPL: Life Technologies and Expression Analysis (LTEA) Assay for Lipoprotein lipase (LPL) using HepaRG (AID 2283515)
In short: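 Differentiated human HepaRG cells in serum-free induction medium were exposed in duplicate for 48 h to eight half-log concentrations (top 100 uM) in 0.5% DMSO. LPL mRNA was quantified by TaqMan qRT-PCR, normalized to ACTB, GAPDH and POLR2A.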

[6] = read-out: MicroRNA 122 (MIR122), gene 406906; experiment: LTEA_HepaRG_MIR122: Life Technologies and Expression Analysis (LTEA) Assay for MicroRNA 122 (MIR122) using HepaRG (AID 2283516); note: the transcript read is the microRNA miR-122
In short: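 HepaRG, 48 h exposure, 8-pt half-log from 100 uM, 0.5% DMSO; TaqMan qRT-PCR; bidirectional fit vs DMSO.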

[7] = read-out: matrix metalloproteinase-10 (MMP10), MMP10 (gene 4319); experiment: LTEA_HepaRG_MMP10: Life Technologies and Expression Analysis (LTEA) Assay for matrix metalloproteinase-10 (MMP10) using HepaRG (AID 2283517)
In short: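 HepaRG, collagen I, ~100,000 cells/well; serum-free induction medium; 48 h exposure, duplicate, 8-pt half-log to 100 uM, 0.5% DMSO. Readout: TaqMan qRT-PCR, normalized to ACTB/GAPDH/POLR2A; bidirectional fit vs DMSO.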

MYC, MYC (gene 4609) = experiment: LTEA_HepaRG_MYC: Life Technologies and Expression Analysis (LTEA) Assay for MYC using HepaRG (AID 2283518)
In short: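 Cells are thawed, plated and cultured 48 h, then treated for 48 h with test chemicals (eight half-log concentrations from 100 uM, 0.5% DMSO vehicle). RNA is isolated and MYC expression quantified by qRT-PCR against three housekeeping genes.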

[8] = read-out: matrix metalloproteinase-3 (MMP3), MMP3 (gene 4314); experiment: LTEA_HepaRG_MMP3: Life Technologies and Expression Analysis (LTEA) Assay for matrix metalloproteinase-3 (MMP3) using HepaRG (AID 2283519)
In short: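 Differentiated human HepaRG cells, plated 48 h on collagen I, were exposed in duplicate for 48 h in serum-free induction medium to eight half-log concentrations up to 100 uM in 0.5% DMSO. MMP3 mRNA was quantified by TaqMan qRT-PCR, normalised to ACTB, GAPDH and POLR2A.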

[9] = read-out: Paternally Expressed 10 (PEG10), PEG10 (gene 23089); experiment: LTEA_HepaRG_PEG10: Life Technologies and Expression Analysis (LTEA) Assay for Paternally Expressed 10 (PEG10) using HepaRG (AID 2283520)
In short: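 Chemicals tested on HepaRG cells for 48 h, highest concentration 100 uM. PEG10 expression assessed by qRT-PCR relative to DMSO control.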

[10] = read-out: Nuclear factor NF-kappa-B p105 subunit (Homo sapiens) (UniProt P19838); experiment: LTEA_HepaRG_NFKB1: Life Technologies and Expression Analysis (LTEA) Assay for Nuclear Factor Kappa B Subunit 1 (NFKB1) using HepaRG (AID 2283521);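 note: TaqMan qRT-PCR transcript normalised to ACTB GAPDH and POLR2A housekeeping genes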
In short: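 Differentiated human HepaRG cells in serum-free induction medium with 0.5% DMSO were exposed for 48 h to eight half-log concentrations, top 100 uM, in duplicate. NFKB1 mRNA measured by Fluidigm TaqMan qRT-PCR, normalised to ACTB, GAPDH and POLR2A; bidirectional fit versus DMSO.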

[11] = read-out: Protein phosphatase 2A (PPP2R4), PTPA (gene 5524); experiment: LTEA_HepaRG_PPP2R4: Life Technologies and Expression Analysis (LTEA) Assay for Protein phosphatase 2A (PPP2R4) using HepaRG (AID 2283522)
In short: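 Gene-expression endpoint in HepaRG hepatic cells: 48 h treatment across eight half-log concentrations up to 100 uM in 0.5% DMSO. PPP2R4 mRNA by qRT-PCR, normalized to three endogenous control genes.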

[12] = read-out: Phosphatase and tensin (PTEN), PTEN (gene 5728); experiment: LTEA_HepaRG_PTEN: Life Technologies and Expression Analysis (LTEA) Assay for Phosphatase and tensin (PTEN) using HepaRG (AID 2283523)
In short: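 Differentiated human HepaRG cells, plated 48 h then switched to serum-free induction medium, were exposed in duplicate for 48 h to eight half-log concentrations up to 100 uM in 0.5% DMSO. PTEN mRNA measured by TaqMan qRT-PCR, normalized to ACTB/GAPDH/POLR2A, bidirectional fit versus DMSO.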

[13] = read-out: solute carrier (SLC22A1), SLC22A1 (gene 6580); experiment: LTEA_HepaRG_SLC22A1: Life Technologies and Expression Analysis (LTEA) Assay for solute carrier (SLC22A1) using HepaRG (AID 2283524)
In short: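 Human HepaRG cells were plated 48 h, switched to serum-free induction medium, then exposed in duplicate for 48 h to 8-point half-log series from 100 uM in 0.5% DMSO. SLC22A1 mRNA measured by qRT-PCR, normalized to ACTB/GAPDH/POLR2A, fitted bidirectionally versus DMSO.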

[14] = read-out: Pyruvate Dehydrogenase Kinase 4 (PDK4), PDK4 (gene 5166); experiment: LTEA_HepaRG_PDK4: Life Technologies and Expression Analysis (LTEA) Assay for Pyruvate Dehydrogenase Kinase 4 (PDK4) using HepaRG (AID 2283525)
In short: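 Differentiated human HepaRG cells, pre-cultured 48 h, were exposed in duplicate for 48 h in serum-free induction medium to eight half-log concentrations up to 100 uM in 0.5% DMSO. PDK4 mRNA was quantified by qRT-PCR, normalized to ACTB, GAPDH and POLR2A, bidirectional fitting versus DMSO.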

[15] = read-out: NAD(P)H dehydrogenase [quinone] 1 (NQO1), NQO1 (gene 1728); experiment: LTEA_HepaRG_NQO1: Life Technologies and Expression Analysis (LTEA) Assay for NAD(P)H dehydrogenase [quinone] 1 (NQO1) using HepaRG (AID 2283526)
In short: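 Human HepaRG hepatic cells received chemicals for 48 h in serum-free induction medium with 0.5% DMSO, up to 100 uM. Expression was assessed by TaqMan qRT-PCR against housekeeping controls and fitted bidirectionally against DMSO.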

[16] = read-out: Nuclear factor erythroid 2-related factor 2 (Homo sapiens) (UniProt Q16236); experiment: LTEA_HepaRG_NFE2L2: Life Technologies and Expression Analysis (LTEA) Assay for Nuclear factor erythroid 2-related factor 2 (NFE2L2) Transcription Factor using HepaRG (AID 2283527);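 note: TaqMan qRT-PCR transcript level normalised to ACTB GAPDH and POLR2A housekeeping genes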
In short: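 Differentiated human HepaRG cells in serum-free induction medium were exposed for 48 h to eight concentrations (top 100 uM, half-log dilutions, 0.5% DMSO), in duplicate. NFE2L2 mRNA was quantified by TaqMan qRT-PCR, normalized to ACTB, GAPDH and POLR2A, with bidirectional fitting versus DMSO.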

[17] = read-out: succinate dehydrogenase complex iron sulfur subunit B (SDHB), SDHB (gene 6390); experiment: LTEA_HepaRG_SDHB: Life Technologies and Expression Analysis (LTEA) Assay for succinate dehydrogenase complex iron sulfur subunit B (SDHB) using HepaRG (AID 2283528)
In short: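 HepaRG cells (~100,000/well, plated 48 h) exposed in duplicate for 48 h in serum-free induction medium to 8-point half-log series from 100 uM in 0.5% DMSO; mRNA by qRT-PCR normalised to ACTB, GAPDH, POLR2A; bidirectional fit versus DMSO.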

[18] = read-out: Signal transducer and activator of transcription 3 (Homo sapiens) (UniProt P40763); experiment: LTEA_HepaRG_STAT3: Life Technologies and Expression Analysis (LTEA) Assay for Signal transducer and activator of transcription (STAT3) using HepaRG (AID 2283529)
In short: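 Differentiated human HepaRG cells in serum-free induction medium were exposed in duplicate for 48 h to eight half-log concentrations up to 100 uM in 0.5% DMSO. STAT3 mRNA was quantified by TaqMan qRT-PCR, normalized to ACTB, GAPDH and POLR2A, and fitted bidirectionally against DMSO.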

[19] = read-out: solute carrier (SLCO1B1), SLCO1B1 (gene 10599); experiment: LTEA_HepaRG_SLCO1B1: Life Technologies and Expression Analysis (LTEA) Assay for solute carrier (SLCO1B1) using HepaRG (AID 2283530)
In short: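 Gain or loss of SLCO1B1 mRNA is fitted against the 0.5% DMSO vehicle in human HepaRG liver cells treated 48 h at up to 100 uM in half-log steps. Expression comes from qRT-PCR normalized to endogenous controls.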

Measured: outcome

Sequence of Nuclear factor NF-kappa-B p105 subunit (Homo sapiens) (P19838 whole entry, looked up): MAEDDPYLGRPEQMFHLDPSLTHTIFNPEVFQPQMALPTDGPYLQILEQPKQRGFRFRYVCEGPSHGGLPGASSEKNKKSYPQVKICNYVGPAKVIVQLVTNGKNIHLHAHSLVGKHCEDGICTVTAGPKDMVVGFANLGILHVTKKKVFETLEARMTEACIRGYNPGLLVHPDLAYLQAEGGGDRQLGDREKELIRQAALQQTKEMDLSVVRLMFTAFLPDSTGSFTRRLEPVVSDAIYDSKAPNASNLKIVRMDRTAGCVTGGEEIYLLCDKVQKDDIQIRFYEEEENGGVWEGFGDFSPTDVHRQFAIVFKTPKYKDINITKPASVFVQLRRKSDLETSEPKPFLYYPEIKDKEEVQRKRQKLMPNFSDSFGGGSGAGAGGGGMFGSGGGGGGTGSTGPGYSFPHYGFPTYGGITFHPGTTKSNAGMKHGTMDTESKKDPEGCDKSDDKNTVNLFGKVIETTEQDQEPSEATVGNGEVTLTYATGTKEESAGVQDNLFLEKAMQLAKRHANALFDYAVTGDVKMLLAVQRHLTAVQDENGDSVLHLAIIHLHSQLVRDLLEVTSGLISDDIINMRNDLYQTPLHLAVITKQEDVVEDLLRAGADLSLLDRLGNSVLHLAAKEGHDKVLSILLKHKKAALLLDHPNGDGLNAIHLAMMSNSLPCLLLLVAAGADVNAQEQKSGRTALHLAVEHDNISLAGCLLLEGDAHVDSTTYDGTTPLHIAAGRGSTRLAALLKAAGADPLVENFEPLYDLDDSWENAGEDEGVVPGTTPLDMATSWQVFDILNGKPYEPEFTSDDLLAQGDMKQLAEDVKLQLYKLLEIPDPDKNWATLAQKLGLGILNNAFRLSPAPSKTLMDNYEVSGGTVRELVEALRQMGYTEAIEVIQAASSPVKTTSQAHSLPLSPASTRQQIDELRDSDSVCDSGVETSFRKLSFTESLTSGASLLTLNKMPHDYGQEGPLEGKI
Sequence of Nuclear factor erythroid 2-related factor 2 (Homo sapiens) (Q16236 whole entry, looked up): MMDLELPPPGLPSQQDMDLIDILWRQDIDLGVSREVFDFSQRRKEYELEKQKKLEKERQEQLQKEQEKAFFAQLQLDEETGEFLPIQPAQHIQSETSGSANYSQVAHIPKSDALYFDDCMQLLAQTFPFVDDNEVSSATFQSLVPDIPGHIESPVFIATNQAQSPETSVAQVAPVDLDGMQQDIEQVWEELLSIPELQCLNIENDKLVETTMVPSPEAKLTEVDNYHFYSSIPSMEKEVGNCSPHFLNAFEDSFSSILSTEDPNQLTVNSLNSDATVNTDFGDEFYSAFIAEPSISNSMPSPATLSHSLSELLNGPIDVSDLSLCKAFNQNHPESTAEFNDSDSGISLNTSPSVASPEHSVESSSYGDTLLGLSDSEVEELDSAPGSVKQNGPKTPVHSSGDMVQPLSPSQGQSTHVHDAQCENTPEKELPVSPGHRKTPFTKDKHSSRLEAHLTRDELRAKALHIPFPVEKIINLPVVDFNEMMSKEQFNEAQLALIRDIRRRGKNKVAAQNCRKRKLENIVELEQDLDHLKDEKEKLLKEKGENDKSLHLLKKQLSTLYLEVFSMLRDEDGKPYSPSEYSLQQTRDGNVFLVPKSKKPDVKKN
Sequence of Signal transducer and activator of transcription 3 (Homo sapiens) (P40763 whole entry, looked up): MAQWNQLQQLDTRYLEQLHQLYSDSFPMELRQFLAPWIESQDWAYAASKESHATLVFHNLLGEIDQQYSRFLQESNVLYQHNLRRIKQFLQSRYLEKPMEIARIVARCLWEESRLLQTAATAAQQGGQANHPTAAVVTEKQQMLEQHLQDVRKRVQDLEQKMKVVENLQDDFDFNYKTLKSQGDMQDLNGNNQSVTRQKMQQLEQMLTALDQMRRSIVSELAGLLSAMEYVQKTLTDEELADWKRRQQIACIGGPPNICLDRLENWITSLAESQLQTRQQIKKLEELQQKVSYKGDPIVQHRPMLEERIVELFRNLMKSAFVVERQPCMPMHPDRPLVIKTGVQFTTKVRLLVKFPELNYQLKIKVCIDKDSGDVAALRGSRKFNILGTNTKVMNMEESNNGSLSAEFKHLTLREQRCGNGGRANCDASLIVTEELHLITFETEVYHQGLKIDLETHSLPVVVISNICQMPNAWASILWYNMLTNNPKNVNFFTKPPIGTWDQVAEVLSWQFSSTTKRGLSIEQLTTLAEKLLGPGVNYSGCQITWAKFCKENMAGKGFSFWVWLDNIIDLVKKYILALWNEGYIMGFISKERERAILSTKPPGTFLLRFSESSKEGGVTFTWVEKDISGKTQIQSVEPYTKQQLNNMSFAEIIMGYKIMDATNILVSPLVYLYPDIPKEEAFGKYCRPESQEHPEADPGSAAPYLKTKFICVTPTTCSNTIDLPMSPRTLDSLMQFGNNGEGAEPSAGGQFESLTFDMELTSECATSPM

O=C(O)c1ccc([N+](=O)[O-])cc1
inactive: [1] | [2] | [3] | [4] | [5] | [6] | [7] | MYC, MYC (gene 4609) | [8] | [9] | [10] | [11] | [12] | [13] | [14] | [15] | [16] | [17] | [18] | [19]
